In the library only some 2.7% were active in any assay of this set; here they are far more common.
IP6K1 inhibitor = IP6K1 kinase inhibition; Q92551; activity change, % (series mostly up to about 58 µM); IP6K1 kinase, ADP-Glo luminescence, 2 h; stronger effect = lower value; hit rate 0.81% among 140,000; in the data active = activity change below about -25%; note: % is set by controls: 0 for no effect and ±100 for the full control effect
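ADP-Glo luminescence measures ADP made by human IP6K1 during a 2 h RT reaction with ATP/IP6 (mix at 1.3 mM/130 uM); top library doses 57.5 and 19.1 uM final.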
KDM5B inh = inhibitors of human KDM5B histone demethylase | Q9UGL1 | KDM5B demethylase, FDH-coupled NADH fluorescence (FDH is formaldehyde dehydrogenase) | Potency, µM (doses to about 57.7 µM), most hits filed as inhibitors | hit rate 2.6% among 220,000; active = well fitted inhibition curve with a large enough effect; inconclusive = small, poorly fitted or top-dose-only effect; inactive = no such curve, though single readings can be large or run the other way; note: potency is the fitted concentration of half-maximal effect; 0% is about no effect; nearly all actives have a fitted effect of over 70% in size
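Measured: NADH fluorescence change, 30 min, RT. System: KDM5BΔAP 200 nM final, H3K4me3 peptide, α-KG, Fe(II), ascorbate, NAD⁺ plus FDH, pH 7.5 HEPES. Compounds: titrated, 10 min pre-incubation with enzyme.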
* hit, by the source's call.

`COc1ncccc1-c1cn(C)c(=O)n2cc(CN3CC[S+](=O)([O-])CC3)nc12` gave IP6K1 inhibitor 10 and KDM5B inh inactive.
`Cc1ccccc1C(NC(C)c1ccccc1)c1ccccc1` (stereo unspecified) gave KDM5B inh inactive.
Screening CCCc1noc(-c2cccn3c(CNC(=O)c4ccc(Cl)cc4)nnc23)n1 returned IP6K1 inhibitor 12 and KDM5B inh inconclusive.
Screening COc1ccc(-c2cc(C(=O)O)cc(S(=O)(=O)N3CCN(C)CC3)c2)cc1 returned IP6K1 inhibitor 8 and KDM5B inh 16µM*.
For COC(=O)c1ccc(NC(=O)C(NC(=O)c2ccc(OC)cc2)C(C)C)c(C)c1 (stereo unspecified) the results were KDM5B inh inactive.
Screening CC(C)c1noc(-c2cccn3c(CNC(=O)c4cc5ccccc5[nH]4)nnc23)n1 returned IP6K1 inhibitor 6 and KDM5B inh inconclusive.
`CCC(CC)(CC(=O)Nc1ccccc1NS(=O)(=O)c1ccc(F)cc1)C(=O)O` gave KDM5B inh inactive.
For COCCN1Cc2ccc(Nc3cccnc3)nc2C(C)(C(=O)Nc2ccccc2C)C1 (stereo unspecified) the results were IP6K1 inhibitor 11 and KDM5B inh inconclusive.
Screening Cn1c(=O)c2c(nc(Cl)n2CCC#N)n(C)c1=O returned KDM5B inh inactive.
COCCNc1nccc(C2(c3ccccc3Cl)CCNCC2)n1 was read as IP6K1 inhibitor 5 and KDM5B inh 22µM*.
Screening CN(CCO)c1ccc(-c2nc(CCCc3ccccc3)no2)cn1 returned IP6K1 inhibitor -4 and KDM5B inh inconclusive.
Screening CC(C)NC(=O)N1CCCCCC1CN1CCCC1 (stereo unspecified) returned IP6K1 inhibitor -9 and KDM5B inh inconclusive.
Screening O=C1c2cc(N3CCOCC3)nc(-c3ccc(F)cc3)c2CN1Cc1ccccc1 returned IP6K1 inhibitor 8 and KDM5B inh 35µM*.
Screening Cc1nn(-c2ccccc2)c2c1C(C1CC1)N(C1CCN(C(=O)c3ccc(Cl)nc3)C1)C2=O (stereo unspecified) returned IP6K1 inhibitor -8.
OCC1CN(c2ncccn2)CC12CCN(Cc1c[nH]c3ccccc13)CC2 (stereo unspecified) was read as IP6K1 inhibitor 18 and KDM5B inh inconclusive.
For CCO[C@H]1C[C@@H](O)C12CCN(C(=O)c1cc3nc(C)cc(C)n3n1)CC2 the results were IP6K1 inhibitor 31 and KDM5B inh 28µM*.
Screening Cc1cc(C)cc(NC(=O)CCC(=O)N2Cc3ccccc3Oc3ncccc32)c1 returned IP6K1 inhibitor -7 and KDM5B inh inactive.
`CN(CC(=O)NC(C)(C)C)c1nc2ccccc2o1` gave KDM5B inh inactive.
Screening O=C(NCc1ccccc1Cl)C1CCN(Cc2ccccc2-c2cccnc2)CC1 returned IP6K1 inhibitor 6.
`c1cc2nnc(C3CCC3)n2nc1N1CCCC1` gave IP6K1 inhibitor -9 and KDM5B inh inactive.
`O=C(CSc1nccn2nc(-c3ccccc3)cc12)N1CCN(c2ccccc2F)CC1` gave KDM5B inh inactive.
`CCN(Cc1ccco1)C(=O)[C@@H]1CN(c2ncccn2)C[C@H]1COC` gave IP6K1 inhibitor 2 and KDM5B inh inconclusive.
Screening CN(C)CCOCC1(C)COc2ccc(C(=O)Nc3cccc(Cl)c3)cc2N1 (stereo unspecified) returned IP6K1 inhibitor 1 and KDM5B inh 35µM*.
For CCOC(=O)C(O)(c1ccc(N(C)C(=O)Nc2ccc(Cl)c(Cl)c2)cc1)C(F)(F)F (stereo unspecified) the results were KDM5B inh inactive.
Screening Cc1noc(-c2ccc3c(c2)OCO3)c1C(=O)NCCC(c1ccccc1)c1ccccc1 returned IP6K1 inhibitor 14 and KDM5B inh 20µM*.
Screening O=C1NCC2(CCCN(C(=O)CCc3nc4ccccc4[nH]c3=O)C2)O1 (stereo unspecified) returned IP6K1 inhibitor 10 and KDM5B inh 22µM*.
Screening CN(Cc1ccc(F)cc1)c1ccc2ncc(Nc3cccc(N[S+](C)(=O)[O-])c3)n2n1 returned IP6K1 inhibitor -21 and KDM5B inh inconclusive.
For O=C1COc2ccc(-c3ccncc3)nc2CN1Cc1ccc(F)cc1 the results were IP6K1 inhibitor -9 and KDM5B inh 25µM*.
For Cn1c(=O)c2c(ncn2CC(=O)c2ccc(C(C)(C)C)cc2)n(C)c1=O the results were KDM5B inh inactive.
Screening Cc1cnc(C(=O)N2CCCC(CCc3cccc(F)c3)C2)cn1 (stereo unspecified) returned IP6K1 inhibitor 10 and KDM5B inh inactive.
Screening O=C(C1CCCN1[S+](=O)([O-])c1cccc(C(F)(F)F)c1)N1CCC(c2ccccc2)CC1 (stereo unspecified) returned IP6K1 inhibitor -5.
For O=C(c1ccc2nc(-c3ccccc3)cn2c1)N1C[C@@H]2CCC[C@H]1C2 the results were IP6K1 inhibitor 12 and KDM5B inh 22µM*.
`COc1ccc(-c2ccc3nnc(CNC(=O)CCc4cccc(OC)c4)n3n2)cc1` gave IP6K1 inhibitor 8 and KDM5B inh inconclusive.
Screening Cc1ccc(C2Cn3nnc(-c4noc(-c5ccc(C)s5)n4)c3CO2)cc1 (stereo unspecified) returned IP6K1 inhibitor -15 and KDM5B inh 13µM*.
`Cn1c(SCC(=O)NC2CCCC2)nnc1-c1ccc(Cl)cc1` gave KDM5B inh inactive.
Cc1cnc(C2CCN(CC3CCCCC3)C2)n1Cc1ccccc1 (stereo unspecified) was read as IP6K1 inhibitor 15.
`CCC(=O)Oc1ccc2c(=O)c(-c3ccc(Cl)cc3)coc2c1` gave KDM5B inh inactive.
`Cc1cc(C)nc(N2CCN(C(=O)C3CCN(CC(N)=O)CC3)CC2)n1` gave IP6K1 inhibitor 0 and KDM5B inh 28µM*.
For CCc1ccc(S(=O)(=O)N2CCN(C(=O)c3cc(C)on3)CC2)cc1 the results were KDM5B inh inactive.
For Cc1ccc(CN2CCc3nc(Nc4ccc5c(c4)OCCO5)ncc3C2)cc1 the results were IP6K1 inhibitor -10 and KDM5B inh inactive.
Screening COc1ccc(-c2cc(N3CCCC(NC(=O)c4c[nH]c5ccccc45)C3)n[nH]2)cc1 (stereo unspecified) returned IP6K1 inhibitor 10 and KDM5B inh inconclusive.
`CCn1cc(-c2ccc(Cl)cc2)cc1C(=O)N1CCN(c2ccccn2)CC1` gave IP6K1 inhibitor 11 and KDM5B inh inconclusive.
COc1cc(-c2onc(C)c2C(=O)NCc2cccc(F)c2F)cc(OC)c1OC was read as IP6K1 inhibitor -7 and KDM5B inh 32µM*.
`COc1ccc(NC(=O)c2ccc3c(c2)NC(C)(CNc2ccccc2)CO3)cn1` (stereo unspecified) gave IP6K1 inhibitor 5 and KDM5B inh inactive.
`CN(C)C[C@@H]1CN(c2ncccn2)C[C@H]1NC(=O)c1cnccn1` gave IP6K1 inhibitor 20 and KDM5B inh 25µM*.
COc1ccc(-c2cc3nc4c(c(=O)n3[nH]2)CN(C(=O)c2ccc3[nH]ccc3c2)CC4)cc1 was read as IP6K1 inhibitor 0 and KDM5B inh 16µM*.
Screening COCCCNC(=O)c1cc2c(=O)[nH]c(-c3ccccc3)cn2n1 returned IP6K1 inhibitor 4 and KDM5B inh 25µM*.
Screening CC(=O)Nc1ccc(S(=O)(=O)N2C[C@@H]3C[C@H](C2)c2ccc(-c4ccc(OC(F)(F)F)cc4)c(=O)n2C3)cc1 returned IP6K1 inhibitor -5 and KDM5B inh inconclusive.
`COc1ccc(C(=O)NCc2nnc3ccc(-c4ccc(Cl)cc4)nn23)c(OC)c1` gave IP6K1 inhibitor 19 and KDM5B inh inactive.
Screening COC(=O)N1CCC2(CC1)C(=NC1CCCCC1)NC(=O)N2c1cccnc1 returned IP6K1 inhibitor 0 and KDM5B inh inactive.
For N#Cc1cccc(-c2cn3c(n2)N(C(=O)Cc2ccsc2)CCC3)c1 the results were IP6K1 inhibitor 9 and KDM5B inh 32µM*.
Fc1ccc(Nc2cc3c(cn2)CN(Cc2ccncc2)CCN3)cc1Cl was read as IP6K1 inhibitor 7 and KDM5B inh inactive.
`CCn1c2ccccc2c2cc(CN3CCN(Cc4cc(OC)c(O)c(OC)c4)CC3)ccc21` gave IP6K1 inhibitor -20 and KDM5B inh inconclusive.

Screening results from PubChem BioAssay.
